Screening results deposited in PubChem by National Center for Advancing Translational Sciences (NCATS).
Most compounds without a hit are left out; they make up all but 0.45% or so of the library.
EPAC2 antagonist = EPAC2 (human) antagonism | EPAC2 GEF exchange of Rap1B-BODIPY-GDP, fluorescence | Potency, µM (doses to about 114 µM), inactives show at the top dose activity, negative = inhibition, hits mostly inhibitors | AID 720708 | 360,000 tested, 0.18% active; note: % is set by controls: 0 for no effect and ±100 for the full control effect; nearly all actives have a fitted effect of over 45% in size
EPAC1 antag = EPAC1 (human) antagonism. EPAC1 GEF assay, Rap1b-BODIPY-GDP exchange fluorescence. 360,000 tested, 0.14% active. O95398. AID 720709. Potency, µM (doses to about 115 µM), for the others: at the top dose activity change, negative = inhibition, usual class: inhibitors;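 note: plate controls were vehicle for no effect and positive control for full effect; nearly all actives have a fitted effect of over 50% in size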
EPAC1 ag = EPAC1 (human) agonism | O95398 | 360,000 tested, 0.073% active | EPAC1 agonist qHTS, biochemical assay; response scale: 100% = response to 6.5 mM cAMP | Potency, µM (titrated, usually from 154 µM), for inactives: at the highest dose activation, hits mostly activators; note: nearly all actives have a fitted effect of over 60% in size
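Read-out is the fluorescence drop as BODIPY-GDP leaves Rap1B (480 nm excitation, 540 nm emission), recorded every 5 minutes over 30 minutes. Reactions held 100 nM EPAC1, 250 nM Rap1B–BODIPY-GDP and 50 uM GDP, with 6.5 mM cAMP setting full activation.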
USP1-UAF1 inh = USP1/UAF1 (human) deubiquitinase inhibition; O94782; recombinant USP1/UAF1, Ub-Rhodamine cleavage fluorescence; Potency, µM (top dose mostly 57.1 µM), inactives show at the top dose activity change, negative = inhibition, most hits filed as inhibitors; 390,000 tested, 0.23% active; AID 743255; note: % is set by controls: 0 for no effect and ±100 for the full control effect; nearly all actives have a fitted effect of over 60% in size
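Step one: compound is pinned into 1nM USP1/UAF1 in HEPES pH 7.8 buffer with TCEP. Step two: 15 min room-temperature incubation. Step three: Ub-Rho (150nM final) starts cleavage, tracked by fluorescence over six one-minute reads.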
EPAC2 agonist = EPAC2 (human) agonism. EPAC2 activation, biochemical qHTS; response scale: 100% = 6.5 mM cAMP response. Q8WZA2. 360,000 tested, 0.079% active. Potency, µM (doses to about 154 µM), inactives show at the highest dose activation, usual class: activators; note: nearly all actives have a fitted effect of over 50% in size
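Each well held 100 nM EPAC2, 250 nM RAP1B-BODIPY-GDP and 50 uM GDP. Fluorescence, read at 5-min intervals to 30 min, was referenced to a 6.5 mM cAMP positive control.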
USP2a inh = USP2a (human) protease inhibition; O75604; AID 463254; Potency, µM (titrated, usually from 38.3 µM), for the others: at the highest dose activity change, negative = inhibition, actives largely listed as inhibitors; 330,000 tested, 0.01% active; USP2 core, Ub-CHOP2 coupled fluorogenic reporter, 485/531;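 note: plate controls were DMSO wells for no effect and full inhibition by NEM control for full effect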
Target sequence (O75604 whole entry, looked up): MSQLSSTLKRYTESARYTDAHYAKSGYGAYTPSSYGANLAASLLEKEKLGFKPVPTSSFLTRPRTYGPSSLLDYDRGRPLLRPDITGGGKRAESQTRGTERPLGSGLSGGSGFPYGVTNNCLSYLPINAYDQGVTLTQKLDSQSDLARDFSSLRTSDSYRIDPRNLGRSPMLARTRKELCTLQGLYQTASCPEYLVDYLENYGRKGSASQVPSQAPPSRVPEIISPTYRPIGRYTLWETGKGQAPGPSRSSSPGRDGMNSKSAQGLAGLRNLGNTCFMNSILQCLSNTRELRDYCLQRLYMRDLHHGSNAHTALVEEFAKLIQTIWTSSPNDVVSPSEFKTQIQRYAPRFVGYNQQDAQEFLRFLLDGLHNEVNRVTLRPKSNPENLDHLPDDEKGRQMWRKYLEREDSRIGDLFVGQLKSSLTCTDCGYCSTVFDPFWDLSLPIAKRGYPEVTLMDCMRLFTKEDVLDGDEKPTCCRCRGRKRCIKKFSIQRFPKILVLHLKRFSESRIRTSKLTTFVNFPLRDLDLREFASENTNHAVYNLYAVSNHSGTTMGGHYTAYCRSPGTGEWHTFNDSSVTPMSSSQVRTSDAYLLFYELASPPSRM
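Cell-free coupled assay: 10nM USP2 core preincubated 30min RT with compound in Tris-HCl pH 8.0/CaCl2/CHAPS buffer, then 25nM Ub-CHOP2 and 25nM reporter substrate; fluorescence (Ex 485/Em 531) read after 60min RT, normalized to NEM inhibition, concentration-response curves fitted.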
Active calls of the source: *; i = inactive; ? = inconclusive; . = no result shown; [ ] = remark or other dose. Calls come from the whole dose curve; as a rule, active = well fitted curve in the direction sought with a large enough effect; inconclusive = small, poorly fitted or top-dose-only effect, or another doubt; inactive = no such curve, though single readings can be large; an effect the other way counts as inactive or inconclusive. Potency is the fitted concentration of half-maximal effect.

SMILES	EPAC2 antagonist	EPAC1 antag	EPAC1 ag	USP1-UAF1 inh	EPAC2 agonist	USP2a inh
CC1(C(=O)NCc2ccccc2)CN(S(C)(=O)=O)CC(=O)N1C1CC1 (stereo not drawn)	-5.8%	-4.0%	10.5%	.	11.2%	.
Cc1cc(/C=C2\SC(=S)NC2=O)c(C)[nH]1	-21.4%	-22.5%	10.6%	-23.6%	8.6%	4.1%
Oc1ccc(/C=N/Nc2cc(N3CCOCC3)nc(N3CCOCC3)n2)cc1O	-5.0%	-19.2%	11.7%	-14.6%	8.9%	0.9%
O=C1c2ccccc2S(=O)(=O)c2cc(C(=O)N3CCC(O)CC3)ccc21	1.2%	3.1%	-15.3%	-27.4%	-0.3%	.
COc1ccc(NC(=O)CCS(=O)(=O)c2nc(-c3cccs3)cc(C(F)(F)F)n2)cc1	.	.	.	-5.3%	.	.
CN1CCN(C2=CC3=CC(=C(C#N)C#N)CCC3CC2)CC1 (stereo not drawn)	212.7%	i	28.2µM*	i[2.29 µM]	100µM*	?
COc1ccc(N2CCN(S(=O)(=O)CCNC(=O)c3ccc(C(F)(F)F)cc3)CC2)cc1	.	.	.	-20.1%	.	.
CCC(C(=O)NC1CCCC1)N(C(=O)c1snc(C(N)=O)c1N)c1ccc(OC)c(OC)c1 (stereo not drawn)	-4.7%	4.2%	12.1%	1.2%	4.4%	-0.5%
COc1cccc(-c2nc(SCC(=O)NC3CCCC3)c(-c3ccc(F)cc3)[nH]2)c1	.	.	.	-22.5%	.	.
N#C/C(=C\c1ccc(N2CCCCC2)o1)C(N)=O	-23.0%	?	9.1%	?	5.3%	?
COc1ccc(S(=O)(=O)c2ccc(O)cc2)cc1	7.7%	7.6%	3.5%	-3.3%	3.5%	-0.9%
CCCC(=O)N1CCC1(C)C(=O)Nc1ccc2c(c1)CCN2C(C)=O (stereo not drawn)	7.6%	-11.1%	4.9%	.	5.9%	.
CN1CCN(C(CNC(=O)c2c(F)cccc2F)c2ccc3c(c2)OCO3)CC1 (stereo not drawn)	.	.	.	-3.2%	.	.
N#C/C(=C\c1ccc(N2CCOCC2)o1)c1nc2ccccc2[nH]1	5.6%	-16.8%	63.1µM*	25.1µM*	50.1µM*	?
COc1ccc(C=C(C#N)C(=O)c2ccccc2)cc1	4.2%	5.1%	11.8%	.	2.8%	.
O=C(NC1CCCC1)c1cccc2c1C(=O)c1ccc(N3CCCCC3)cc1S2(=O)=O	37.4%	-8.0%	?	?	56.2µM*	1.5%
O=C1c2ccccc2C(c2nnnn2Cc2ccccc2)N1Cc1ccc(F)cc1 (stereo not drawn)	6.1%	-5.1%	-1.6%	.	1.2%	.
CN(C)c1ccc(Cc2cc3c(O)ccc(O)c3cc(Cc3ccc(N(C)C)cc3)c2=O)cc1	-5.5%	50.1µM*	9.4%	?	10.2%	.
COc1ccc(-n2nnnc2SCC(=O)c2ccc(O)c(O)c2)cc1	-2.1%	44.7µM*	0.8%	-10.4%	9.9%	-1.1%
CCN(CC)c1ccc(/C=C2\C(=O)c3ccc(C(=O)O)cc3C2=O)cc1	?	?	6.3%	14.1µM*	7.1%	13.3%
CCOC(=O)/C(C#N)=C\c1ccc(N2CCN(C/C=C/c3ccccc3)CC2)cc1	69.5%	44.3%	89.1µM*	28.2µM*	50.1µM*	5.7%
O=C1C=C(O)c2[nH]c(=O)ccc2C1=O	-18.5%	-24.1%	-2.9%	25.1µM*	-0.5%	.
COc1cccc(/C=C2\SC(=S)N(NS(=O)(=O)c3ccc(C)cc3)C2=O)c1OC	.	.	.	.	.	-0.2%
O=c1c(/C=C(\O)c2ccccc2)nc2ccccc2n1-c1ccccc1	103.9%	395.8%	100µM*	?	100µM*	0.9%
Nc1c(C(=O)NCC2CCCO2)sc2nc3c(c(-c4ccco4)c12)CC/C3=C\c1ccco1 (stereo not drawn)	-2.1%	20µM*	-5.4%	28.2µM*	-10.7%	?
SMILES	EPAC2 antagonist	EPAC1 antag	EPAC1 ag	USP1-UAF1 inh	EPAC2 agonist	USP2a inh
COC(=O)c1c(C)c2c(C)cc3ccccn3c-2c1C(=O)OC	11.2µM*	1.5%	-6.2%	-4.5%	-9.5%	0.2%
CC1=C(C(=O)OCc2ccccc2)C(c2ccccc2)NC(=O)N1CCCCCC(=O)O (stereo not drawn)	3.4%	-2.2%	-20.7%	-23.9%	-3.9%	0.1%
COc1nc(C)cc(C)c1S(=O)(=O)c1ccccc1C	12.6µM*	-0.5%	-0.4%	-4.3%	-0.3%	8.3%
O=C(Oc1ccc(F)cc1)c1nc(SCc2ccccc2F)ncc1Cl	.	.	.	-7.2%	.	.
COc1ccc(C(=O)Nc2ccc(NC(=O)c3cccs3)cc2)cc1OC	.	.	.	25.1µM*	.	.
CSc1nc(C)cc(C)c1S(=O)(=O)c1ccccc1C	35.5µM*	-16.7%	12.6%	-8.4%	21.0%	-6.7%
O=S1(=O)C=C(Oc2ccc3ccccc3c2)c2ccccc21	25.1µM*	-1.3%	5.1%	-7.8%	10.9%	1.5%
COc1ccccc1/C=C/C=C1\Oc2c(ccc(O)c2CN2CCN(CCO)CC2)C1=O	47.2%	118.3%	100µM*	31.6µM*	?	?
C=CCN1C(=O)c2cccc3c(N4CCCCC4)ccc(c23)C1=O	66.7%	31.9%	13.8%	?	100µM*	25.8%
COc1ccc2c(c1)cc1c(=O)n(CC(=O)NC3CCCCC3)nc(C)n12	.	.	.	-19.4%	.	.
CCOC(=O)N1CCN(CCC(=O)Nc2cccc(F)c2)CC1	.	.	.	2.2%	.	.
O=C1S/C(=C\c2ccc(O)c([N+](=O)[O-])c2)C(=O)N1c1ccccc1Cl	?	56.2µM*	-21.6%	-19.2%	5.0%	-8.2%
N=C1SC(c2ccccc2)C(=O)N1c1ncc(Cc2ccccc2Cl)s1 (stereo not drawn)	-2.1%	70.8µM*	-10.7%	-18.6%	-0.5%	-16.9%
CCN(CC)CCCN1C=C2C(=O)C(C)(OC(=O)CCC(=O)OC)C(=O)C(Br)=C2C=C1c1ccc(OC)cc1 (stereo not drawn)	9.0%	-22.0%	-16.8%	?	10.6%	.
COCC(=O)OC1CCn2c1nc1c2C(=O)C(C)=C(NC(C)=O)C1=O (stereo not drawn)	?	?	6.6%	4.47µM*	24.4%	.
CCOC(=O)C1=C(c2ccccc2)N=c2s/c(=C\c3ccco3)c(=O)n2C1c1cccs1 (stereo not drawn)	-1.6%	?	4.8%	-12.8%	7.9%	-20.0%
